Experimental findings from PubChem BioAssay (NCI) are described below.

What all share (experiment): NCI-60 one-dose screen, 48 h (100 = growth as untreated, 0 = no growth, -100 = all killed)
What all share (details): 10 µM unless noted

For test [1], the system named is SR leukemia.
In test [2] the test system is RPMI-8226 leukemia.
In test [3] the test system is OVCAR-8 ovarian.
Test [4] deals with OVCAR-5 ovarian.
Test [5] deals with OVCAR-4 ovarian.
The test system of test [6] is SK-OV-3 ovarian.
In test [7] the test system is IGROV1 ovarian.
For test [8], the system named is OVCAR-3 ovarian.
Test [9] relates to HS 578T breast.
The test system of test [10] is NCI/ADR-RES ovarian.

About 83,000 compounds went through this panel and 20% of them were active in at least one assay; those are over-represented in the sample as a whole.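 In brief: 96-well plates, 48 h treatment, single concentration, percent growth endpoint.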 Unmarked numbers belong to inactive results. Active and inactive are the calls of the source. The calls were made as follows: active = growth percent below 10; inactive = the rest.

Consider `CCOC(=O)c1nn(-c2ccc(S(N)(=O)=O)cc2)c2nc(C)cc(=O)n12`, for which the growth is 104% in test [1]; 103% in test [2]; 105% in test [3]; 117% in [4]; 102% in test [5]; 105% in test [6]. In addition, the growth in test [7] is 98.7%; in [8] it was 110%; in test [9], 103%; in test [10] it was 103%.

Consider `O=C(Nc1ccc(Oc2cccc(F)c2)c(Cl)c1)c1cccnc1`, for which the growth in [1] is 23.8%; in test [2], 15.8%; in [3], 34.6%; in test [4] it was 72.6%; in test [5], 46.2%; in [6] it was 30%. For the same compound, the growth in [7] was 41.8%; in test [8], 6.97% (active); in test [9], 31.3%; in test [10], 13.9%.

For `O=C(Nc1ccc(Oc2cccc(Cl)c2)c(Cl)c1)c1cnccn1`, the growth was 26.3% in [1]; 18.1% in test [2]; 28% in test [3]; 60.4% in [4]; 38.9% in test [5]; 83.3% in [6]. Besides, the growth in test [7] is 27%; in test [8], -7.23% (active); in test [9] it was 18.7%; in test [10], 14.8%.

As for `O=C(Nn1c2c(sc1=NC1CC1)C(=O)c1ccccc1C2=O)c1cc2ccc1CCc1ccc(cc1)CC2`, the growth in test [1] was 29.4%; in test [2], 19.5%; in test [3], 3.79% (active); in [4] it was 111%; in test [5], 40.5%; in test [6], 59.1%. Also, the growth in test [7] is 34.6%; in test [8], 1.11% (active); in [9], 46.2%; in test [10] it was 17.8%.

Regarding `CC(=O)N1N=C(c2ccc(C(F)(F)F)c(F)c2)CC1c1[nH]c(C)c(C(=O)NCC(F)(F)F)c1C` (stereo not given), the growth in test [1] is 86.9%; in test [2], 90.7%; in test [3], 41.9%; in test [4], 79.3%; in test [5] it was 13.6%; in test [6] it was 75.2%. Also, the growth in test [7] is 69.5%; in [8], 68.3%; in test [9] it was 31.8%; in test [10], 78.5%.

Regarding `Cc1cccc(/C=C2\CN(C(=O)OC(C)(C)C)C/C(=C\c3cccc(C)c3)C2=O)c1`, the growth was 6.54% (active) in test [1]; -7.31% (active) in test [2]; 85.4% in test [3]; 109% in test [4]; 89.2% in test [5]; 93.3% in test [6]. In addition, the growth is 90.4% in test [7], 97.5% in test [8], 96.7% in test [9] and 88% in test [10].

Turning to `COc1ccc(C(=O)/C=C/c2c(C(F)(F)F)nc3ccccn23)cc1OC`, the growth was -9.91% (active) in test [1]; 6.41% (active) in test [2]; 10.9% in test [3]; 9.01% (active) in test [4]; 5.92% (active) in [5]; 17.3% in [6]. Besides, the growth in test [7] was 17.3%; in test [8], -51.3% (active); in [9], 4.59% (active); in [10], -22.7% (active).

In the case of `Oc1c(Br)cc(Br)c2ccc(Cn3cc(-c4ccccc4C(F)(F)F)nn3)nc12`, the growth in [1] was 2.33% (active); in test [2] it was 45.4%; in test [3], 92.9%; in test [4] it was 100%; in [5], 79.4%; in [6], 116%. In addition, the growth in [7] was 107%; in test [8], 51.5%; in test [9], 105%; in [10], 105%.

With `CCOC(=O)C1=C(N)Oc2c(sc3c(F)cccc23)C1c1ccc(O)cc1` (stereo not given), the growth in test [1] was 15.3%; in test [2] it was 25.2%; in test [3], 44.1%; in test [4], 92.4%; in [5], 38.4%; in [6], 78.9%. In addition, the growth in [7] is 48.9%; in test [8] it was 45.3%; in test [9] it was 31.9%; in test [10] it was 36.6%.

Consider `N#CSc1c[nH]c2cccc(/C=C/C(=O)/C=C(/C=C/c3cccc4[nH]cc(SC#N)c34)OB(F)F)c12`, for which the growth in test [1] is 6.43% (active); in test [2], -6.08% (active); in test [3] it was -26.1% (active); in test [4], -10.8% (active); in [5], 7.06% (active); in test [6], 78.7%. Also, the growth in test [7] is 3.87% (active); in test [8], 2.33% (active); in test [9], 26.3%; in [10], 25.7%.

For `CCC1=C[C@@H]2C[C@]3(C(=O)OC)c4[nH]c5ccccc5c4CC[N@+](CC(=O)Nc4cc5c(cc4OC)N(C)[C@H]4[C@@](O)(C(=O)OC)[C@H](OC(C)=O)[C@]6(CC)C=CCN7CC[C@]54[C@@H]76)(C2)[C@H]13`, the growth in test [1] was 99.4%; in test [2] it was 105%; in [3], 102%; in test [4], 109%; in test [5], 104%; in test [6], 105%. The growth in test [7] is 104%; in test [8] it was 109%; in test [9] it was 99.4%; in [10], 106%.

As for `CN(C)CCNC(=O)c1ccc(-c2nc3ccc4[nH]ncc4c3c3c2C2CCC3C2)cc1` (stereo not given), the growth in test [1] is 1.91% (active); in test [2], -5.84% (active); in test [3], 20.8%; in test [4], 96%; in test [5], 48.6%; in test [6] it was 1.15% (active). In addition, the growth in test [7] was 16.4%; in test [8], 20.9%; in [9], 9.56% (active); in test [10], 77.7%.

Take `COc1ccc(C/C(C)=C(/c2ccc(OCCN(C)C)cc2)c2ccc(OC(=O)NCc3ccccc3)cc2)cc1`: the growth in test [1] was -46% (active); in test [2] it was 32.9%; in test [3], 77.4%; in test [4] it was 92%; in test [5], 78.4%; in test [6], 81.4%. Besides, the growth is 85.3% in test [7], 63.9% in test [8], 56.2% in test [9] and 77.2% in test [10].

With `COc1cc(/C=C/C(=O)c2ccc(F)cc2)ccc1OCCCCOc1ccc(/C=C/C(=O)c2c(C)nc3ccccc3c2C)cc1OC`, the growth in test [1] is 79.2%; in test [2], 79.3%; in test [3], 78.3%; in test [4], 108%; in [5] it was 76.5%; in [6] it was 107%. Further, the growth was 101% in test [7], 92% in [8], 117% in test [9] and 91.4% in [10].

As for `O=C(NCCNc1nccc(Nc2ccc(S(=O)(=O)Nc3ccccn3)cc2)n1)c1cccc([N+](=O)[O-])c1`, the growth was 84.7% in test [1]; 96.1% in test [2]; 104% in [3]; 93% in test [4]; 89.9% in test [5]; 100% in test [6]. For the same compound, the growth in test [7] is 106%; in test [8], 108%; in [9] it was 108%; in test [10], 104%.

For the compound `Cc1nc2sc(C(=O)Nc3cccc(Br)c3)c(N)c2cc1C(O)c1ccccc1` (stereo not given), the growth in test [1] is 13.4%; in test [2], 11.1%; in [3] it was 20.8%; in test [4], 57%; in test [5], 70.5%; in test [6], 35.6%. Moreover, the growth in test [7] is 32.1%; in test [8], 8.16% (active); in test [9], 21%; in [10] it was 11.7%.

For `O=C(O)c1ccc(-n2cc(/C=N/Nc3ccccc3)c(-c3ccc(F)cc3F)n2)cc1`, the growth in test [1] is 72%; in test [2], 50%; in test [3] it was 53.3%; in test [4], 57.6%; in [5] it was 80.4%; in test [6] it was 89.1%. Further, the growth is 52.6% in test [7], 62.3% in [8], 68.6% in [9] and 56.7% in test [10].

For the compound `COc1cc(OCc2cccc(Br)c2C)cc(OC)c1C=O`, the growth was 82.6% in [1]; 52.8% in [2]; 89.9% in test [3]; 55.5% in [4]; 67.7% in test [5]; 94.8% in [6]. The growth is 61.8% in test [7], 87.1% in test [8], 89.1% in [9] and 89.7% in [10].

For `COc1ccc(C(=O)C/C(=C\c2ccc(Cl)cc2)C(=O)NCc2ccccc2)cc1`, the growth in [1] is 60.3%; in test [2], 75.7%; in [3], 82.3%; in [4], 99.5%; in test [5], 105%; in test [6] it was 79.3%. Further, the growth in [7] is 86.3%; in test [8], 100%; in [9], 86.4%; in test [10] it was 89.1%.

Take `CCCCCCCCCCCCCCCCOCCCOP(=O)(O)C1CCCN(O)C1=O` (stereo not given): the growth was 7.77% (active) in test [1]; 10.9% in [2]; 23.8% in test [3]; 20% in test [4]; 16.5% in test [5]; 34.4% in test [6]. The growth in [7] was -2.28% (active); in [8], 17.3%; in test [9] it was 83.1%; in test [10], 8.85% (active).

For the compound `O=C(Nc1cccc(-c2ccc(N3CCOCC3)nn2)c1)Nc1cccc(C(F)(F)F)c1`, the growth in [1] is 60.4%; in test [2], 31.4%; in test [3] it was 35.4%; in test [4], 125%; in [5] it was 73.3%; in [6] it was 104%. Further, the growth in test [7] was 97.1%; in [8], 74.3%; in test [9], 91.6%; in test [10], 72.2%.

`COC(=O)[C@]12CCC(C)(C)C[C@H]1[C@H]1/C(=N/OCCc3nn[nH]n3)C[C@@H]3[C@@]4(C)CC[C@H](OC(C)=O)C(C)(C)[C@@H]4CC[C@@]3(C)[C@]1(C)CC2`: the growth in test [1] is 31.8%; in [2] it was 22.6%; in test [3], 29.7%; in test [4] it was 74.4%; in test [5], 25.3%; in test [6], 58.7%. Further, the growth was 30.9% in [7], 31.8% in test [8], 48.3% in [9] and 30.1% in test [10].

In the case of `NC(=O)c1cccc(-n2ccc3cc(NC(=O)c4ccc(N5CCOCC5)c(C(F)(F)F)c4)ccc32)n1`, the growth in test [1] is 26.5%; in test [2], 12.2%; in test [3], 31.9%; in test [4], 70.1%; in test [5] it was 47%; in test [6], 43.3%. Besides, the growth in [7] was 74.8%; in [8], 48.7%; in [9] it was 14%; in test [10], 66.1%.

As to `CCOC(=O)c1cc(C)n(-c2ccc(C(=O)O)cc2)c1C`, the growth in [1] is 75.5%; in test [2], 104%; in [3], 87.6%; in test [4], 76.7%; in test [5], 94.6%; in test [6], 92.8%. The growth in [7] is 107%; in test [8] it was 115%; in test [9] it was 90.8%; in test [10] it was 89.6%.

As for `O=C(NCCCl)Nc1ncccc1OCc1ccccc1`, the growth in [1] was 78%; in test [2] it was 99.4%; in test [3], 104%; in test [4] it was 90.9%; in test [5], 96.8%; in test [6], 114%. Moreover, the growth is 95.8% in test [7], 107% in test [8], 110% in test [9] and 106% in [10].

Take `C=CCOC(=O)Nc1cccn([C@H](Cc2ccccc2)C(=O)NCCC(C)C)c1=O`: the growth in [1] is 64.6%; in [2] it was 85.9%; in test [3], 102%; in test [4], 117%; in [5] it was 92.7%; in test [6] it was 103%. Also, the growth in [7] was 106%; in test [8], 119%; in test [9] it was 103%; in test [10], 93.1%.
